# Data published in PubChem BioAssay.
# For some assays here: Potency and affinity values are given separately. Active and inactive are the calls of the source. Entries that show only a call come without a potency. Unless noted, the rule behind the calls is not given here.
# Target: Protein kinase 7 (PK7), Plasmodium falciparum 3D7 (PF3D7_0213400) (UniProt Q7YTF7)
# Assay: inhibition of Plasmodium PK7 catalytic activity – biochemical, TCAMS antimalarial set, Kinase-Glo luminescence (AID 1159587)
# Conditions: recombinant PfPK7, Kinase-Glo ATP depletion luminescence
# Protein kinase 7 (PK7), Plasmodium falciparum 3D7 (PF3D7_0213400), sequence (Q7YTF7 1-343): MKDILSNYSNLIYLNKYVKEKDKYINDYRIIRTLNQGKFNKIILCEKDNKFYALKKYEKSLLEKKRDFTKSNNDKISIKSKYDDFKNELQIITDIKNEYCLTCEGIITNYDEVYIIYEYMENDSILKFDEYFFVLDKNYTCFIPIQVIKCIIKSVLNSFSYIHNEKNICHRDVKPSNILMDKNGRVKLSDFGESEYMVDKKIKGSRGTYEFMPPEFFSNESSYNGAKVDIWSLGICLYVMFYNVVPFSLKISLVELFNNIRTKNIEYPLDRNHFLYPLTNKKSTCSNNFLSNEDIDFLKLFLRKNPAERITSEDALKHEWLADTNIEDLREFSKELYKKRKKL
row,SMILES,outcome
1,Nc1nc(N)c2c(ccn2Cc2cc3c(cc2Cl)OCO3)n1,inactive
2,O=C(Nc1ccc(S(=O)(=O)NCCCN2CCOCC2)cc1)c1cc(-c2ccccc2)n[nH]1,inactive
3,Cn1nc(-c2cccc(CN[C@@H]3CCc4ccc(O)cc43)c2)c2cnc(NCCCN3CCCC3)nc21,inactive
4,CCOc1ccc2c(NN=Cc3c4ccccc4cc4ccccc34)cc(C)nc2c1,inactive
5,Cc1[nH]c(C)c([N+](=O)[O-])c(=O)c1-c1ccc(Oc2ccccc2)cc1,inactive
6,O=C(Cc1cnc[nH]1)Nc1cccc(-c2ccc(-c3nc4ccc(C(F)(F)F)cc4[nH]3)cc2)c1,inactive
7,O=C(CCc1cnc[nH]1)Nc1cccc(-c2cccc(-c3nc4ccc(C(F)(F)F)cc4[nH]3)c2)c1,inactive
8,Cc1[nH]c(C)c(-c2cccc(-c3ccc(OC(F)(F)F)cc3)c2)c(=O)c1Br,inactive
9,FC(F)(F)c1cccc2c(NN=Cc3ccccc3)ccnc12,inactive
10,Cc1ccc(-n2c(=O)c3c(n4c(SC(C)C)nnc24)-c2ccccc2CC32CCCCC2)cc1,inactive
11,Cc1cccc(-c2nc3[nH]c(=O)cc(NC(=O)C(C)C)n3n2)c1,inactive
12,Cc1noc(-c2ccc(N3CCC(C(=O)N4CCN(C(C)C)CC4)CC3)cc2)n1,inactive
13,Cc1ccc(NC(=S)N2CCCN(CCCCCNC(=O)/C=C/c3ccc(Cl)c(Cl)c3)CC2)cc1Cl,inactive
14,Cc1cc(NC(=O)c2cccs2)ccc1OC1CCN(Cc2ccc(C#N)cc2)CC1,inactive
15,CN(CCCNC(=S)NC12CC3CC(CC(C3)C1)C2)CCCNc1ccnc2cc(Cl)ccc12,inactive
16,Cc1cc(C(=O)Nc2ccc3c(c2)CCN3C2CCN(Cc3cccc4cc[nH]c34)C2)no1 (stereo not given),inactive
17,CC(C)CCNCc1ccc(OCc2cccc(C(=O)Nc3ccccc3)c2)c(I)c1,inactive
18,Cc1nc2nc(N)nc(N)c2c(C)c1Cc1c(Cl)cccc1Cl,inactive
19,CC(=O)Nc1ccc(C(=O)Nc2cccc(-c3ccc(-c4nc5ccc(C(F)(F)F)cc5[nH]4)cc3)c2)cn1,inactive
20,CC1(C)N=C(N)N=C(N)N1OCc1cc2ccccc2cc1CON1C(N)=NC(N)=NC1(C)C,inactive

row,SMILES,outcome
1,Cc1cccc(CNc2nc(C)cc(NCCC(=O)NCCOc3ccccc3)n2)c1,inactive
2,COc1cc2nc(SCCCC#N)n(C3CCCCCC3)c(=N)c2cc1OC,inactive
3,COc1ccc(-c2cccc(NC(=O)c3cccc(C#N)c3)c2)cc1CN(C)CCO,inactive
4,N#Cc1cccc(CNC(=O)c2cccc(Nc3ccnc4ccc(F)cc34)c2)c1,inactive
5,O=C(c1cc2c(s1)-c1cccc(Cl)c1SC2)N1CCN(c2ccncc2)CC1,inactive
6,O=C(Nc1ccc(C(=O)OCC2CCCCC2)cc1)N[C@@H](Cc1ccc(O)cc1)C(=O)NC1CCN(Cc2ccc(O)cc2)C1 (stereo not given in full),inactive
7,CCCC/C=C(\Cl)c1ccc(O)c2c1C[C@H]1C[C@H]3[C@H](N(C)C)C(=O)C(C(N)=O)=C(O)[C@@]3(O)C(=O)C1=C2O,inactive
8,CCC[C@@H]([C@@H](CC(C)C)C(=O)N[C@@H](CCCNc1nccc(C(F)(F)F)n1)C(=O)Nc1nccs1)N(O)C=O,inactive
9,CCc1cc(NC2CCN(C)CC2)nc(Nc2cccc(OC)c2)n1,inactive
10,COCCNCc1cccc(-c2ccc3c(Nc4ccc(F)cc4Cl)ccnc3c2)c1,inactive
11,O=C(/C=C/c1ccc(Cl)c(Cl)c1)NCCCCCN1CCC(c2c[nH]c3ccccc23)CC1,inactive
12,O=C(C=Cc1ccc(Cl)c(Cl)c1)NCCCCCN1CCCC(CCCNC(=O)c2cccs2)C1 (stereo not given),inactive
13,CO/C(=C\C=C\c1cc2cc(Cl)c(Cl)cc2[nH]1)C(=O)NCCCN1CCN(c2cccc(OC)c2)CC1,inactive
14,CCOC(=O)NCC(=O)Nc1cccc(-c2cccc(-c3nc4c(C)cccc4[nH]3)c2)c1,inactive
15,CCN(CCCN1CCCCC1)c1cc(C)nc(Nc2ccc(C)cc2C)n1,inactive
16,COc1ccc2nccc([C@@H](O)CN3CCC(NCCNc4ccccn4)CC3)c2c1,inactive
17,CN1CCN(c2ccc(Cl)cc2NC(=O)C2COc3ccccc3O2)CC1 (stereo not given),inactive
18,COc1ccc(Nc2nccc(NCCNC(=O)Nc3ccccc3F)n2)cc1,inactive
19,Cc1noc(C)c1C(=O)N1CCc2cc3nccc(N4CCN5CCC[C@H]5C4)c3cc21,inactive
20,O=C(N1CCN(c2ccc(C(F)(F)F)cc2[N+](=O)[O-])CC1)C(Cl)(Cl)Cl,inactive

# Target: Calcium-dependent protein kinase 4 (Plasmodium falciparum (isolate 3D7)) (UniProt Q8IBS5)
# Assay: PfCDPK4 kinase inhibitors, biochemical, TCAMS library (AID 1159588; cut-off not given, nearly all actives have IC50 up to about 0.91 µM)
# Conditions: recombinant PfCDPK4, Kinase-Glo ATP depletion luminescence
# Calcium-dependent protein kinase 4 (Plasmodium falciparum (isolate 3D7)), sequence (Q8IBS5 whole entry, looked up): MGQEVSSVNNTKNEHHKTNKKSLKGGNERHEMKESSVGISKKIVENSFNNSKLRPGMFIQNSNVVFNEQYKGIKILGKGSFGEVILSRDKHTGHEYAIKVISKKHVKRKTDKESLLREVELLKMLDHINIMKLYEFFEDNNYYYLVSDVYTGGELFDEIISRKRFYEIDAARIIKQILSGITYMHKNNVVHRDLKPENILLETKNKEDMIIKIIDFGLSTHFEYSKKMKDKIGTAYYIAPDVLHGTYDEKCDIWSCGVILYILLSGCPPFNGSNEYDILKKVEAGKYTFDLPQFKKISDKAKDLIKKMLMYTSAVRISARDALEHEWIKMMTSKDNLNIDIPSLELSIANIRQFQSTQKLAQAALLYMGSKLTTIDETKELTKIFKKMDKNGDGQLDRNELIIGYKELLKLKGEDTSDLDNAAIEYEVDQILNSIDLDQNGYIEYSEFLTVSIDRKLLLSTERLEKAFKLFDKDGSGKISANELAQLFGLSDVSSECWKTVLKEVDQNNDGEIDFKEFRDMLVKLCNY
row,SMILES,outcome
1,Nc1nc(N)c2c(ccn2Cc2cc3c(cc2Cl)OCO3)n1,inactive
2,O=C(Nc1ccc(S(=O)(=O)NCCCN2CCOCC2)cc1)c1cc(-c2ccccc2)n[nH]1,inactive
3,Cn1nc(-c2cccc(CN[C@@H]3CCc4ccc(O)cc43)c2)c2cnc(NCCCN3CCCC3)nc21,inactive
4,CCOc1ccc2c(NN=Cc3c4ccccc4cc4ccccc34)cc(C)nc2c1,inactive
5,Cc1[nH]c(C)c([N+](=O)[O-])c(=O)c1-c1ccc(Oc2ccccc2)cc1,inactive
6,O=C(Cc1cnc[nH]1)Nc1cccc(-c2ccc(-c3nc4ccc(C(F)(F)F)cc4[nH]3)cc2)c1,inactive
7,O=C(CCc1cnc[nH]1)Nc1cccc(-c2cccc(-c3nc4ccc(C(F)(F)F)cc4[nH]3)c2)c1,inactive
8,Cc1[nH]c(C)c(-c2cccc(-c3ccc(OC(F)(F)F)cc3)c2)c(=O)c1Br,inactive
9,FC(F)(F)c1cccc2c(NN=Cc3ccccc3)ccnc12,inactive
10,Cc1ccc(-n2c(=O)c3c(n4c(SC(C)C)nnc24)-c2ccccc2CC32CCCCC2)cc1,inactive
11,Cc1cccc(-c2nc3[nH]c(=O)cc(NC(=O)C(C)C)n3n2)c1,inactive
12,Cc1noc(-c2ccc(N3CCC(C(=O)N4CCN(C(C)C)CC4)CC3)cc2)n1,inactive
13,Cc1ccc(NC(=S)N2CCCN(CCCCCNC(=O)/C=C/c3ccc(Cl)c(Cl)c3)CC2)cc1Cl,inactive
14,Cc1cc(NC(=O)c2cccs2)ccc1OC1CCN(Cc2ccc(C#N)cc2)CC1,inactive
15,CN(CCCNC(=S)NC12CC3CC(CC(C3)C1)C2)CCCNc1ccnc2cc(Cl)ccc12,inactive
16,Cc1cc(C(=O)Nc2ccc3c(c2)CCN3C2CCN(Cc3cccc4cc[nH]c34)C2)no1 (stereo not given),inactive
17,CC(C)CCNCc1ccc(OCc2cccc(C(=O)Nc3ccccc3)c2)c(I)c1,inactive
18,Cc1nc2nc(N)nc(N)c2c(C)c1Cc1c(Cl)cccc1Cl,inactive
19,CC(=O)Nc1ccc(C(=O)Nc2cccc(-c3ccc(-c4nc5ccc(C(F)(F)F)cc5[nH]4)cc3)c2)cn1,inactive
20,CC1(C)N=C(N)N=C(N)N1OCc1cc2ccccc2cc1CON1C(N)=NC(N)=NC1(C)C,inactive

row,SMILES,outcome
1,Cc1cccc(CNc2nc(C)cc(NCCC(=O)NCCOc3ccccc3)n2)c1,inactive
2,COc1cc2nc(SCCCC#N)n(C3CCCCCC3)c(=N)c2cc1OC,inactive
3,COc1ccc(-c2cccc(NC(=O)c3cccc(C#N)c3)c2)cc1CN(C)CCO,inactive
4,N#Cc1cccc(CNC(=O)c2cccc(Nc3ccnc4ccc(F)cc34)c2)c1,inactive
5,O=C(c1cc2c(s1)-c1cccc(Cl)c1SC2)N1CCN(c2ccncc2)CC1,inactive
6,O=C(Nc1ccc(C(=O)OCC2CCCCC2)cc1)N[C@@H](Cc1ccc(O)cc1)C(=O)NC1CCN(Cc2ccc(O)cc2)C1 (stereo not given in full),inactive
7,CCCC/C=C(\Cl)c1ccc(O)c2c1C[C@H]1C[C@H]3[C@H](N(C)C)C(=O)C(C(N)=O)=C(O)[C@@]3(O)C(=O)C1=C2O,inactive
8,CCC[C@@H]([C@@H](CC(C)C)C(=O)N[C@@H](CCCNc1nccc(C(F)(F)F)n1)C(=O)Nc1nccs1)N(O)C=O,inactive
9,CCc1cc(NC2CCN(C)CC2)nc(Nc2cccc(OC)c2)n1,inactive
10,COCCNCc1cccc(-c2ccc3c(Nc4ccc(F)cc4Cl)ccnc3c2)c1,inactive
11,O=C(/C=C/c1ccc(Cl)c(Cl)c1)NCCCCCN1CCC(c2c[nH]c3ccccc23)CC1,inactive
12,O=C(C=Cc1ccc(Cl)c(Cl)c1)NCCCCCN1CCCC(CCCNC(=O)c2cccs2)C1 (stereo not given),inactive
13,CO/C(=C\C=C\c1cc2cc(Cl)c(Cl)cc2[nH]1)C(=O)NCCCN1CCN(c2cccc(OC)c2)CC1,inactive
14,CCOC(=O)NCC(=O)Nc1cccc(-c2cccc(-c3nc4c(C)cccc4[nH]3)c2)c1,inactive
15,CCN(CCCN1CCCCC1)c1cc(C)nc(Nc2ccc(C)cc2C)n1,inactive
16,COc1ccc2nccc([C@@H](O)CN3CCC(NCCNc4ccccn4)CC3)c2c1,inactive
17,CN1CCN(c2ccc(Cl)cc2NC(=O)C2COc3ccccc3O2)CC1 (stereo not given),inactive
18,COc1ccc(Nc2nccc(NCCNC(=O)Nc3ccccc3F)n2)cc1,inactive
19,Cc1noc(C)c1C(=O)N1CCc2cc3nccc(N4CCN5CCC[C@H]5C4)c3cc21,inactive
20,O=C(N1CCN(c2ccc(C(F)(F)F)cc2[N+](=O)[O-])CC1)C(Cl)(Cl)Cl,inactive
